pPAFAH inh: pPAFAH enzyme inhibitors, primary screen, biochemical, fluorescence polarization, human; Platelet-activating factor acetylhydrolase (Homo sapiens), Q13093; recombinant pPAFAH, FP-rhodamine probe fluorescence polarization; inhibition, % at 3.39 µM; 330,000 tested, 1.5% active; AID 463082, 2010;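 active = inhibition above the mean inhibition across the screen plus 3 SD, cut at about 25% in these data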;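 also: inhibitors block binding of the rhodamine activity-based probe so polarization drops; 0% = enzyme with DMSO and 100% = wells lacking pPAFAH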
PAFAH2 inh: PAFAH2 enzyme inhibitors, primary screen, biochemical, fluorescence polarization, human. AID 492956, 2010. inhibition, % at 3.39 µM. recombinant PAFAH2, FP-rhodamine activity probe. 340,000 tested, 0.99% active;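 active = inhibition above the mean over all tested compounds plus 3 SD, cut at about 30% in these data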;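 also: inhibitors block probe labeling of enzyme so polarization drops; 0% = enzyme with DMSO and 100% = wells lacking PAFAH2 protein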
PAFAH1B2 FP inh: PAFAH1B2 enzyme inhibitors, primary screen, biochemical, fluorescence polarization, human; 340,000 tested, 1.2% active; recombinant PAFAH1B2, FP-rhodamine activity probe; inhibition, % at 3.39 µM;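 active = inhibition above the mean of all tested compounds plus 3 SD, cut at about 24% in these data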;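 also: 0% = enzyme with DMSO and 100% = wells lacking PAFAH1B2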
Target sequence (P68402 whole entry, looked up): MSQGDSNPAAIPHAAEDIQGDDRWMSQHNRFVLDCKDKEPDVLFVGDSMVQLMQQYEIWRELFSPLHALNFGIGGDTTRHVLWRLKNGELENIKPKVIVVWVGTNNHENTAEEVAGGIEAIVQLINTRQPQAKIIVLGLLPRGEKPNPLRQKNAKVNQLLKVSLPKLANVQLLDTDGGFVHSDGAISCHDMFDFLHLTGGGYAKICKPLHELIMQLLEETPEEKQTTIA
PP1 inh: PP1-alpha phosphatase inhibitors, primary screen, counter-screen for PP5 inhibitor project, biochemical, fluorescence, OMFP substrate, single point; Serine/threonine-protein phosphatase PP1-alpha catalytic subunit (Homo sapiens), P62136; purified PP1alpha; inhibition, % at 6.7 µM; 320,000 tested, 0.9% active; AID 2235, 2010;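 active = inhibition above the mean inhibition of all tested compounds plus 3 SD, computed separately for each screening campaign, cut at about 15% in these data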
PAFAH1B3 FP inh: PAFAH1B3 enzyme inhibitors, primary screen, biochemical, fluorescence polarization, human; Platelet-activating factor acetylhydrolase IB subunit alpha1 (Homo sapiens), Q15102; recombinant PAFAH1B3, FP-rhodamine probe; inhibition, % at 3.39 µM; 340,000 tested, 0.28% active; AID 492972, 2010;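 active = inhibition above the screen-wide average of all tested compounds plus 3 SD, cut at about 25% in these data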;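 also: 0% = enzyme with DMSO only and 100% = wells lacking PAFAH1B3 protein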
Target sequence (Q15102 whole entry, looked up): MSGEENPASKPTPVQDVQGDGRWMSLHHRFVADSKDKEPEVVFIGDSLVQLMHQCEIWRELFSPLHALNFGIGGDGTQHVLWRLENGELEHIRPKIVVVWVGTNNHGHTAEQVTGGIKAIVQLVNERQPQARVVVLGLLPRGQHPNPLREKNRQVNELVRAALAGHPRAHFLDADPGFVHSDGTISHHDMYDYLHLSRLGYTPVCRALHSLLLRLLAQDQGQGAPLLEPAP
PP5 primary: PP5 phosphatase inhibitors, primary screen, biochemical, fluorescence. inhibition, % at 6.7 µM. 320,000 tested, 0.18% active. Serine/threonine-protein phosphatase 5 (Homo sapiens), P53041. purified PP5c, OMFP substrate fluorescence;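 active = inhibition above the campaign's mean inhibition across all tested compounds plus 3 SD, cut at about 9.5% in these data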;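 also: 0% = DMSO only and 100% = 100 µM cantharidin control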
Active calls of the source: *; x = no result shown. The list is not random: actives were taken first. Their share in the collection is about 3.4%.

SMILES	pPAFAH inh	PAFAH2 inh	PAFAH1B2 FP inh	PP1 inh	PAFAH1B3 FP inh	PP5 primary
O=C(CN1C(=O)c2ccccc2C1=O)OCC(=O)c1ccccc1	-4	-7	7	-6	0	0
CSCCC(N=C(NS(=O)(=O)c1ccc(C)cc1)c1ccccc1)C(=O)O (configuration not stated)	2	-2	4	-4	8	-1
Cc1ccc(C(=O)CCC(=O)OCC(=O)Nc2ccccc2SCC#N)cc1	27*	0	0	1	11	2
CCOc1cc2[nH]c(=O)n(CCCC(=O)NCc3ccc(OC)cc3)c(=O)c2cc1OCC	3	2	32*	-3	4	-1
O=C(CCc1ccccc1)NNC(=S)NCc1ccc(Cl)cc1	28*	-2	25*	-4	7	0
Cc1ccc(Nc2nnc(SCC(=O)c3ccc(Br)s3)s2)c(C)c1	11	-23	-3	17*	-6	3
O=C(COC(=O)c1cccc(Cl)c1Cl)NCc1cccs1	33*	33*	3	-6	8	3
CN(C)C1(CNC(=O)C2CCN(S(=O)(=O)c3cccc(C(F)(F)F)c3)CC2)CCCCC1	-4	0	2	-1	-2	-1
N#CCc1ccc(NC(=O)CSc2nnc(C3CC3)n2C2CC2)cc1	3	-4	-4	-2	5	-2
Cc1ccc2c(c1)/C(=N/OC(=O)c1ccc(F)cc1)CCS2	4	2	19	-5	15	1
CN(C)c1ccc(N=Cc2nc(-c3ccccc3)oc2OC(=O)c2ccccc2)cc1	-2	5	4	1	0	0
Fc1ccc(-c2c[nH]c(=S)n2Cc2ccccc2)cc1	-1	4	27*	-3	8	0
Cn1nnnc1SCC(=O)Nc1cc(S(=O)(=O)N2CCCCC2)ccc1Cl	3	-1	7	x	1	x
COc1ccc(/C=N/N2C(=O)CSC2=S)cc1	13	-2	3	-2	2	-1
CCCCNC(=O)c1onc(CSc2ccccc2)c1C(=O)NCCCC	5	5	5	5	3	4
COc1ccc(-c2cc(OC(=O)c3ccc(F)cc3)c3c(C)oc(C)c3c(=O)c2)cc1	13	x	x	12	x	2
CCOc1ccc(C(=O)Nc2ccc3nc(N4CCN(CC)CC4)cc(C)c3c2)cc1	10	6	4	1	6	4
Nc1nc(-c2cccc(F)c2)cs1	-2	1	45*	2	7	2
COCCCn1c(SCc2ccc(OC)cc2)nc2cc(OC)c(OC)cc2c1=N	25*	5	7	0	12	1
COC(=O)c1sccc1NC(=S)N1CCN(C)CC1	1	1	4	-5	5	1
Nc1ccc2ccccc2c1C(=O)c1ccccc1	x	1	3	x	9	x
O=C1NC(=S)SC1=C1CCCC1	34*	4	2	-1	-1	2
CSc1ccc(CN(C)C(=O)c2ccc(S(=O)(=O)Nc3c(C)n(C)n(-c4ccccc4)c3=O)cc2)cc1	x	4	5	x	6	x
CC(C)(c1ccccc1)c1ccc(OCCN2CCOCC2)cc1	27*	3	17	-4	4	0
COCCNC(=O)CSc1cc(-c2ccccc2)c2ccc(OC)cc2n1	30*	1	1	4	6	3
SMILES	pPAFAH inh	PAFAH2 inh	PAFAH1B2 FP inh	PP1 inh	PAFAH1B3 FP inh	PP5 primary
O=C(Nc1ncc2c(n1)CC(c1ccco1)CC2=O)c1ccccc1 (configuration not stated)	0	-1	-1	-9	6	6
COc1ccc(OC)c(/C=N/NC(=O)c2cc3c(OC)cccc3[nH]2)c1	25*	4	13	-4	12	7
N#CC(OC(=O)c1ccccc1)c1cccc([N+](=O)[O-])c1 (configuration not stated)	x	-5	-1	x	6	x
Cc1cc(O)c2c(c1)C(=O)c1cc(O)cc(O)c1C2=O	30*	10	4	0	20	1
Cc1cc(=O)[nH]c(SCc2ccc(Cl)cc2Cl)n1	9	22	29*	0	-3	1
COc1ccc(-c2csc(NC(=O)C3CC(=O)N(c4ccc5c(c4)OCCO5)C3)n2)cc1 (configuration not stated)	25*	-13	-2	10	2	0
O=C(O)c1cccc(Nc2nc3ccccc3nc2NS(=O)(=O)c2cccs2)c1	5	12	4	2	6	-2
CCOC(=O)c1ccc(N2CCN(c3ccccc3F)CC2)c(NC(=O)Nc2cccc(OC)c2)c1	26*	-10	-8	3	-22	6
CS(=O)(=O)c1ccc(NC(=O)C2CC(=O)N(c3ccc4c(c3)OCCO4)C2)cc1 (configuration not stated)	17	-1	-1	-5	-5	0
COC(=O)N/N=C/c1ccc(-c2cccc(Cl)c2)o1	3	-2	0	0	-4	1
CCN(Cc1ccccc1)c1ccc(N=Nc2nn(C)c(C)c2[N+](=O)[O-])cc1	25*	9	62*	6	7	4
Cc1nc(NC(=O)c2ccc(Br)o2)ccc1Br	x	3	-2	x	3	x
C=CC[C@H](CC(=O)N(CCO)Cc1ccccc1)C(=O)N[C@H](COC(=O)[C@@H](CC=C)Cc1ccc(F)cc1)Cc1ccccc1	4	-1	57*	x	3	x
COC(=O)c1cc(S(=O)(=O)NCc2ccc3c(c2)OCO3)cn1C	4	2	10	-4	8	0
COc1ccc2c(c1)CC/C(=C\Nc1ccc3c(c1)OCO3)C2=O	25*	8	4	1	5	5
Cc1ccc(SCCc2ccc(C)nc2)cc1	0	2	28*	3	12	3
COc1ccc(NS(=O)(=O)c2ccc(NC(=O)Cc3cccs3)cc2)cc1	26*	-7	8	-2	6	3
FC(F)(F)c1cccc(N2CCN(C(=S)NCC3CCCO3)CC2)c1 (configuration not stated)	30*	3	5	0	7	5
CC(C)(C)c1ccc(-n2ncc3c2CCCC3NC(=O)CCN2CCCCC2=O)cc1 (configuration not stated)	64*	26	2	-3	9	0
S=c1[nH]nc(-c2ccc(Br)cc2)n1Cc1ccccc1	0	6	22	-2	14	-1
